CHX counter – Cycloheximide Counterscreen for Small Molecule Inhibitors of Shiga Toxin | max response, % | cell reporter, cycloheximide protein synthesis inhibition counterscreen | 300,000 tested, 12% active; in the data active = max response mostly above about 13%, no sharp cut-off; inactive = mostly below about 14%; note: read at 38.3 µM for the half of the compounds with a filed dose; 0% is about no effect
HCMV antiviral – qHTS Assay for inhibitors of the human cytomegalovirus (HCMV) | HFF cells, HCMV-luciferase reporter, 72 h; stronger effect = lower value | activity change, negative = inhibition, % at 57.5 µM | 410,000 tested, 4.5% active | AID 1259415, 2018; in the data active = activity change below about -60%; inconclusive = no clear call, values can overlap the other calls; inactive = above about -39%; note: % is set by controls: 0 for no effect and ±100 for the full control effect
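Luciferase read-out from HCMV-luciferase-infected HFFs (MOI 1 PFU/cell) 72 h post infection at 37C; compounds added after 16 h cell attachment; activity normalized between buffer-only basal and Salinomycin (10uM) inhibitor controls.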
Pf growth 96h – Primary qHTS for delayed death inhibitors of the malarial parasite plastid, 96 hour incubation. 320,000 tested, 6.9% active. P. falciparum luciferase reporter growth, 96 h. AID 504834, 2011. Potency, µM (highest dose often 28.7 µM), for inactives: at the top dose activity change, negative = inhibition, hits mostly inhibitors; note: potency is the fitted concentration of half-maximal effect; % is set by controls: 0 for no effect and ±100 for the full control effect
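Delayed-death screen, second-generation endpoint: infected erythrocytes, 2% hematocrit, 0.05% parasitemia final; 96 hours at 37 C, 5% CO2; luciferase detection reagent; luminescence decrease equals reduced growth.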
Pf growth 48h – Primary qHTS for delayed death inhibitors of the malarial parasite plastid, 48 hour incubation; AID 504832, 2011; 310,000 tested, 5.9% active; P. falciparum luciferase growth in erythrocytes, 48 h; Potency, µM (highest dose often 28.7 µM), inactives show at the highest dose activity change, negative = inhibition, usual class: inhibitors; note: potency is the fitted concentration of half-maximal effect; % is set by controls: 0 for no effect and ±100 for the full control effect
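Luciferase-expressing P. falciparum in infected erythrocytes (2% hematocrit, 0.1% parasitemia final) in RPMI 1640/0.5% Albumax were exposed to compound for 48 hours at 37 C, 5% CO2; growth read as luminescence.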
Shiga inhibitor – A qHTS for Small Molecule Inhibitors of Shiga Toxin; Vero cells, Shiga toxin protein synthesis inhibition reporter; inhibition, % at 38.7 µM; 290,000 tested, 9.2% active; AID 2315, 2010; in the data active = inhibition mostly above about 28%, no sharp cut-off; inactive = mostly below about 43%; note: 0% is about no effect
HCV inh – qHTS Assay for Inhibitors of Hepatitis C Virus (HCV) | Huh7.5.1 HCVcc-Cre infection, luciferase reporter, 44 h | Potency, µM (top dose mostly 41.8 µM), for the others: top-dose activity change, negative = inhibition, actives largely listed as inhibitors | 340,000 tested, 3.4% active | AID 651820, 2012; note: potency is the fitted concentration of half-maximal effect; % is set by controls: 0 for no effect and ±100 for the full control effect
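Cells (1,000/well) were plated 4 h before compound, then infected with HCVcc-Cre virus (~0.5 moi). After 44 h further culture, infection was read as luciferase luminescence following a 15 min substrate incubation at room temperature.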
Active calls of the source: *; i = inactive; ? = inconclusive; . = not tested or not shown; [ ] = another dose, or the depositor's remark. A selection: hits, their analogues and other compounds. The true share with any hit is near 21%. Unless noted, calls come from the whole dose curve; as a rule, active = well fitted inhibition curve with a large enough effect; inconclusive = small, poorly fitted or top-dose-only effect, or another doubt; inactive = no such curve, though single readings can be large or run the other way.

SMILES	CHX counter	HCMV antiviral	Pf growth 96h	Pf growth 48h	Shiga inhibitor	HCV inh
O=C(O)CN1C(=O)CC(c2ccccc2)CC1=O	-2	-5	?	21%	-4	19%
Cc1ccc(/C=N/NC(=O)Cc2ccc(Cl)cc2)s1	5	-39	?	?	2	13%
Cc1ccc(CCNC(=O)CC(C)CC2=NS(=O)(=O)c3ccccc3N2)cc1 (stereo not drawn)	-6	-28	?	?	2	?
CCC(C)(C)C1CCC(=NNC(=O)c2ccoc2C)CC1 (stereo not drawn)	56*	93	130%	.	69*	11%
COc1ccc(C2C(C(C)=O)=C(O)C(=O)N2c2ccc(O)cc2)cc1 (stereo not drawn)	-1	22	?	20%	-6	-5%
COc1cccc(CN(C)C(=O)CN2C(=O)NC(c3ccccc3)(c3ccccc3)C2=O)c1OC	.	120	12µM*	?	.	-19%
Cc1cccc(C2=NN(c3ccccc3)[C@H](CO)[C@H]2c2ccccc2)c1	19	.	.	.	i	?
CCOc1cccc(C(=O)NC(=S)Nc2ccccc2)c1	104*	56	-20%	245%	141*	8%
CC(C)c1ccc(Nc2c(-c3ccsc3)nc3ccc(Cl)cn23)cc1	.	21	.	.	.	.
CCc1cccc(NC(=O)CCS(=O)(=O)c2cc(Br)cc3c2N(C(C)=O)CC3)c1	.	-8	.	.	.	.
Cc1cc2cc(CN(Cc3ccco3)S(=O)(=O)c3c(C)ccc4nsnc34)c(=O)[nH]c2cc1C	-2	41	87%	?	-10	?
COc1ccc(Nc2oc(/C=C/c3cccc(OC)c3)nc2C#N)cc1	.	8	.	.	.	.
Cc1cc(C)n2nc(CNS(=O)(=O)c3ccc(Cl)cc3)nc2n1	.	-1	.	.	.	.
CS(=O)(=O)c1ccc(-c2csc(-c3cccnc3)n2)cc1	39*	8	-16%	.	54	-9%
CC(=O)N1CCOc2ccc(S(=O)(=O)N3CCC(C)CC3)cc21	-3	-2	54%	19%	-1	16%
COCc1ccc(C(=O)Nc2cccc(S(=O)(=O)N(C)c3ccccc3)c2)cc1	.	-96*	.	.	.	22µM*
CCc1cc(Cn2nc(-c3ccccc3)cc2C(=O)NCc2cccs2)on1	.	23	5.9µM*	15µM*	.	?
CC(=O)N1CCC(=NNc2nc3ccccc3s2)CC1	45*	69	16%	31%	91*	1%
COC(=O)C(Cc1ccc(OC(=O)c2ccc(C(F)(F)F)cc2)cc1)N1Cc2ccccc2C1=O (stereo not drawn)	43*	.	67%	39%	69*	6%
CCc1ccccc1N(CC)C(=O)c1c(C)oc2ncnc(N3CCOCC3)c12	.	-24	.	.	.	.
CCc1noc(C)c1C(=O)Nc1nc2c(C)cc(C)cc2s1	.	-4	46%	4%	.	11µM*
COc1ccc2nc(NNC(=O)c3cc(=O)c4ccccc4o3)sc2c1	43*	32	?	?	66*	-25%
CCOC(=O)C1Oc2ccccc2C(c2ccc(OC)cc2)=C1C(=O)OC (stereo not drawn)	2	-10	.	.	i	-14%
C=C1C(C(=O)Nc2ccc(OCC)cc2)C1C(=O)Nc1ccc(OCC)cc1 (stereo not drawn)	-3	-28	-16%	-11%	15	-30%
CC(=O)Nc1nc(-c2cccs2)cs1	23*	38	5%	3%	40	-5%
SMILES	CHX counter	HCMV antiviral	Pf growth 96h	Pf growth 48h	Shiga inhibitor	HCV inh
CCOc1ccc(N2CC(NS(=O)(=O)c3cccnc3)CC2=O)cc1 (stereo not drawn)	.	-39	17%	11%	.	8%[8.37 µM]
O=C(NNC(=S)Nc1ccc(Cl)cc1Cl)c1ccncc1	14*	-2	4.1µM*	24%	31	14%
CCN(CC)C(=O)c1cc(-c2ccc(Cl)cc2)on1	.	83	.	.	.	.
COc1cccc(NC(=O)Cn2c(=O)n(CCc3cccc(C)c3)c(=O)c3ccccc32)c1	.	-1	.	.	.	.
COc1ccc(NC(C)=O)cc1S(=O)(=O)N(C)Cc1c(C)nn(-c2ccccc2)c1C	.	50	?	?	.	-22%
O=C(NCc1ccco1)C(=O)NN=Cc1ccccc1O	.	-25	.	.	.	.
CC(C)c1ccc(NC(=O)CN2C(=O)c3cccc4cccc2c34)cc1	.	-11	.	.	.	.
Cc1nn(CC(O)CN2c3ccccc3Sc3ccccc32)c(C)c1Br (stereo not drawn)	6	-13	2.6µM*	.	15	?
COc1ccc(-c2noc(CCC(=O)NCc3ccco3)n2)cc1	17*	?	26%	24%	5	-16%
c1ccc(-c2nnc(-c3ccccn3)s2)nc1	59*	7	197%	26%	54*	12%
CCCc1ccc2oc(C(=O)NCCN3CCCC(O)C3)c(C)c2c1 (stereo not drawn)	34*	15	0%	?	77*	?
CC(C)Sc1ncc(Cl)c(C(=O)Nc2nnc(C(C)C)s2)n1	.	-3	.	.	.	.
CCc1cccc(OCC(=O)Nc2ccccc2N2CCCC2)c1	.	-26	?	?	.	-14%
CCOC(=O)c1cc(-c2nnc(SCC(=O)Nc3ccc(F)cc3)o2)c(C)nc1C	-2	4	12µM*	.	-5	4%
CC(=O)c1c(C)[nH]c(C(=O)NCCC2=CCCCC2)c1C	49*	?	?	.	105*	?
O=C(Nc1ccc2c(c1)OCO2)C1CCN(S(=O)(=O)c2cccs2)CC1	8.4*	24	3%	-13%	42*	6%
CC(=O)c1c(C)[nH]c(C(=O)OCC(=O)Nc2cc(C)on2)c1C	-3	50	.	4%	-6	?
COc1ccc(C2Nc3ccccc3C(=O)N2Cc2ccco2)cc1COc1ccc(NC(C)=O)cc1 (stereo not drawn)	3	-62*	10µM*	?	-8	?
COc1ccc(/C=N/NC(=O)c2nc(-c3ccccc3)cc(-c3ccccc3)n2)cc1	-4	?	80%	20%	-20	10µM*
COC(=O)c1cc2ccc(OC)cc2c2cc(OC)c(OC)cc12	.	-30	.	.	.	1.4µM*

Screening data from PubChem BioAssay.
